# Compound activity (PubChem BioAssay)
# Shown are actives, neighbours in structure and some others; about 27% of the full set was active somewhere.
# CYP2C9 inh: inhibitors of human CYP2C9 | P11712 | CYP2C9 Supersomes, luciferin-H conversion, luminescence | inhibition, % at 5 µM | 20% of 96,000 active | AID 777;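 active = blocking of liver enzyme CYP2C9 beyond about 50% at 5 µM, limit read from the data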
# Target sequence (P11712 whole entry, looked up): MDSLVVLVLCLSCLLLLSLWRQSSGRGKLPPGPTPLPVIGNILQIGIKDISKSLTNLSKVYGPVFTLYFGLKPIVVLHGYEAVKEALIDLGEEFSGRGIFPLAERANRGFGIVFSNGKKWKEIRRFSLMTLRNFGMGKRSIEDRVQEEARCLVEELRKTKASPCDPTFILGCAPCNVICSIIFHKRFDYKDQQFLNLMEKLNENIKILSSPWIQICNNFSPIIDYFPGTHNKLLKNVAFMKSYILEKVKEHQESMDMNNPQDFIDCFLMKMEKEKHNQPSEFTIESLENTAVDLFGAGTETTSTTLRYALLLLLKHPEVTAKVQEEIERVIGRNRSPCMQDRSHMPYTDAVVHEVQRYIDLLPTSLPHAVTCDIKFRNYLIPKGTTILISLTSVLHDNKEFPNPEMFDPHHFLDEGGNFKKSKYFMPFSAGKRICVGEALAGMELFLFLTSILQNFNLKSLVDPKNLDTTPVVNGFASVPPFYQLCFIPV
# sEH activator: activators of human soluble epoxide hydrolase | P34913 | purified human sEH enzymatic activity, activator screen | activation, % at 2 µM | AID 717 | 0.04% of 91,000 active; in the data active = activation above about 37%
# CYP2C9 act: increases human cytochrome P450 2C9 activity. recombinant CYP2C9, luciferin-H conversion, luminescence; hits give high values; factor 1 = untreated enzyme, 0 = blocked. activation factor at 5 µM. 1.4% of 96,000 active;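 active = activation factor of 2 or more for CYP2C9 at a 5 µM dose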;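 also: 0 = sulfaphenazole-blocked wells and 1 = vehicle-only wells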
# CYP2C19 inh: inhibitors of human CYP2C19 | P33261 | inhibition, % at 5 µM | AID 778 | CYP2C19 Supersomes, luciferin-H EGE luminescence, 30 min | 21% of 96,000 active;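 active = CYP2C19 inhibition above a set limit at 5 µM in the primary screen, cut at about 50% in these data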;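 also: plate controls were negative control wells for no effect and 2.5 mM tranylcypromine positive control for full effect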
# CYP2C19 activ: cytochrome P450 2C19 (human) activation. recombinant CYP2C19, luciferin-H EGE luminescence; hits give high values; 0 = fully inhibited enzyme, 1 = untreated enzyme. 96,000 tested, under 10 active. AID 1025. activation factor at 5 µM. P33261;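 active = activation factor of at least 2 at 5 µM in the primary screen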;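 also: 0 = wells with 2.5 mM tranylcypromine and 1 = vehicle-only wells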
# sEH inhibitor: inhibitors of human soluble epoxide hydrolase | 0.34% of 91,000 active | inhibition, % at 2 µM | recombinant human sEH enzymatic activity assay; in the data active = inhibition above about 80%
# * hit, by the source's call; · = no result shown.
SMILES,CYP2C9 inh,sEH activator,CYP2C9 act,CYP2C19 inh,CYP2C19 activ,sEH inhibitor
Cc1ccccc1N(C)S(=O)(=O)c1ccc2[nH]cc(C(=O)NCC3CCCO3)c(=O)c2c1 (stereo unspecified),91*,·,0.1,53*,0.5,·
COc1ccc(-c2nnc(SCC(=O)N3CCCC(C)C3)o2)c(OC)c1 (stereo unspecified),20,-2,0.8,71*,0.3,1
Cc1ccc(-c2cc(C(=O)Nc3ccccc3C)c3ccccc3n2)o1,·,6,·,·,·,-4
CCCCN1CCc2c1nc1ccc(Br)cc1c2N,12,-2,0.9,45,0.6,1
Cc1cc(C)cc(CSc2nnc(C)c(=O)[nH]2)c1,86*,3,0.1,16,0.8,0
CCN(CC)S(=O)(=O)c1ccc(Cl)c(C(=O)NCC2CCCO2)c1 (stereo unspecified),-2,3,1,-4,1,-2
O=C(CSc1ccc(Cl)cc1)N1CCN(c2c(Cl)cccc2[N+](=O)[O-])CC1,71*,9,0.3,35,0.7,-4
CCC(C)NC(=O)C(Cc1ccccc1)NS(=O)(=O)c1cccc2nsnc12 (stereo unspecified),15,-3,0.9,9,0.9,5
O=C(O)c1ccc(S(=O)(=O)c2ccc3c(c2)C(=O)N(Cc2ccco2)C3=O)cc1,4,10,1,-24,1.2,-11
CCC(C)[C@H](N)c1nnc(SCc2cccc(F)c2)o1 (stereo partly specified),-6,-2,1.1,62*,0.4,1
COc1ccc(Oc2c(Cl)cnn(-c3ccc(C)cc3)c2=O)cc1,22,4,0.8,45,0.5,-5
Cc1ccc(C)c2[nH]c(=O)c(CN(CC3CCCO3)S(=O)(=O)c3ccc4c(c3)OCCO4)cc12 (stereo unspecified),61*,-13,0.4,21,0.8,13
CCOC(=O)N1CCN(CC(=O)Nc2c(C(=O)OC)[nH]c3ccccc23)CC1,-5,5,1.1,28,0.7,-5
CC(=O)Nc1ccc(S(=O)(=O)N2CCN(C(C)CCc3ccccc3)CC2)cc1 (stereo unspecified),56*,12,0.4,50,0.5,-10
COc1ccccc1-n1c(CNc2c(C)cccc2C)nnc1SCC(=O)N1CCOCC1,-5,-2,1.1,1,1,2
Cc1ccc(-c2nc3ccccc3[nH]2)s1,33,·,0.7,40,0.6,·
O=C1CC(N2CCN(c3cccc(C(F)(F)F)c3)CC2)C(=O)N1c1ccccc1F (stereo unspecified),84*,3,0.2,47,0.5,-3
O=C(c1ccc(CNc2c(N3CCCC3)c(=O)c2=O)cc1)N1CCc2ccccc2C1,50*,6,0.5,35,0.6,-6
Cc1ccc(S(=O)(=O)N2CCN(C(=O)c3ccc(OCc4c(C)noc4C)cc3)CC2)cc1,29,-2,0.7,3,1,1
OC1(c2ccccc2F)CCN(Cc2nnnn2CCc2ccccc2)CC1,80*,-9,0.2,65*,0.3,9
CCN(CC)c1ccc(-n2cc3c(=O)n(C)c(=O)n(C)c3c2)cc1,10,·,0.9,12,0.9,·
N#Cc1c(NC(=O)c2ccc(Cn3cc(Br)cn3)o2)sc2c1CCCCC2,-25,1,1.2,-7,1.1,1
CCCc1nc(NC(C)=O)c(C#N)c(-c2ccco2)c1CC,34,·,0.7,17,0.8,·
CC1(C)CC(=O)C2=C(C1)N(c1ccc(F)cc1)C(=O)C2(O)C(F)(F)F (stereo unspecified),14,3,0.9,50*,0.5,-1
Cc1ccccc1OC(=O)n1c(=S)oc2cc(Cl)ccc21,48,4,0.5,7,0.9,-5
COCCNC(=O)C1CCN(S(=O)(=O)c2ccccc2)CC1,8,9,0.9,5,1,-13
CC(C)N(CCNS(=O)(=O)c1ccc(Cl)cc1)C(C)C,54*,0,0.5,43,0.6,-1
O=C(CC1Sc2ncnn2C1=O)Nc1ccc(Br)cc1 (stereo unspecified),20,·,0.8,76*,0.2,·
CC1CCN(S(=O)(=O)N2CCC(C(=O)NCc3cccs3)CC2)CC1,13,·,0.9,2,1,·
Cn1c(N2CCOCC2)c(/C=N/OC(=O)c2ccc(F)cc2)c2ccccc21,56*,-1,0.4,15,0.9,3
